The source of these data is PubChem BioAssay AID485284 (NMMLSC, 2010).

Entries with a potency or affinity are not part of this list.

The test is described as follows: inhibitors of CD8+ T cell–vesicle binding, dose response, mouse 2C CD8+ T cells, flow cytometry (AID 485284).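 Further: drosophila derived vesicles carrying Ld MHC with QL9 peptide plus B7-1 and ICAM-1; vesicle binding seen as anti-B7-1 PE fluorescence on CD8 gated cells.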 The conditions noted are these: 2C mouse CD8+ T cell-exosome binding; at 45 µM (top of the series). On the technique in general: A flow cytometer gives signals particle by particle.

Consider `COC(=O)C1=C(c2ccc(F)cc2F)C[C@@H]2CC[C@H]1N2C(=O)NCCNC(C)=O`, for which the binding remaining, % of control was found to be 107%. For the compound `COc1ccc2c3c1OC1[C@H](O)CCC4[C@@H](C2)N(C)CC[C@]314` (stereo partly specified), the binding remaining, % of control was determined as 230%.

Take `COC(=O)C1=C(c2c(C)noc2C)C[C@@H]2CC[C@H]1N2C(=O)NCCOc1ccccc1Cl`: the binding remaining, % of control was 124%. For `O=C(Nc1ccc(Cl)cc1)O/N=C(\c1ccccc1)c1ccccn1`, the binding remaining, % of control amounted to 85.8%.

Turning to `CC(C)(O)C(=O)Nc1ccc([N+](=O)[O-])c(C(F)(F)F)c1`, the binding remaining, % of control worked out at 166%. With `Cc1sc2ncnc(NCC(C)(C)N3CCOCC3)c2c1C`, the binding remaining, % of control came out at 133%.
